This is part of a sample that, as a whole, favours compounds with a hit. Of some 83,000 tested, about 20% had one in any assay.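 Compound tested at a single concentration for 48 hours in 96-well plates; a percent growth value below 10 was scored as active.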 Calls of active or inactive are those of the source.
Experiments:
Assay in all cases: NCI-60 one-dose screen, 48 h (100 = growth as untreated, 0 = no growth, -100 = all killed)
Conditions in all cases: 10 µM unless noted
NCI-H23 lung = test system: NCI-H23 lung
NCI-H226 lung = test system: NCI-H226 lung
NCI-H322M lung = test system: NCI-H322M lung
HOP-62 NSCLC = test system: HOP-62 NSCLC
NCI-H460 lung = test system: NCI-H460 lung
HOP-92 NSCLC = test system: HOP-92 NSCLC
NCI-H522 lung = test system: NCI-H522 lung
A549/ATCC NSCLC = test system: A549/ATCC NSCLC
786-0 renal = test system: 786-0 renal
DU-145 prostate = test system: DU-145 prostate
K-562 leukemia = test system: K-562 leukemia
MALME-3M melanoma = test system: MALME-3M melanoma
MDA-MB-231 breast = test system: MDA-MB-231 breast
RXF 393 renal = test system: RXF 393 renal
SF-268 CNS = test system: SF-268 CNS
SF-295 CNS = test system: SF-295 CNS
UACC-257 melanoma = test system: UACC-257 melanoma
M14 melanoma = test system: M14 melanoma
SF-539 CNS = test system: SF-539 CNS

Measured: growth

CN(C)CCCCNc1ccc(NCCCCN(C)C)c2c1C(=O)c1c(O)ccc(O)c1C2=O
active: NCI-H23 lung -68.5% | NCI-H460 lung -79.1% | NCI-H522 lung -77.9% | A549/ATCC NSCLC -82.9% | 786-0 renal -75.1% | K-562 leukemia -54.5% | MDA-MB-231 breast -78.2% | RXF 393 renal -96% | SF-295 CNS -81.5% | M14 melanoma -63.3%
inactive: NCI-H226 lung 102% | NCI-H322M lung 56.1% | HOP-62 NSCLC 69.4% | HOP-92 NSCLC 40.6% | DU-145 prostate 58.3% | MALME-3M melanoma 130% | SF-268 CNS 76.2% | UACC-257 melanoma 99.5%

N[C@H]1CCC[C@@H]1NCCCCN1C(=O)c2cccc3cccc(c23)C1=O
inactive: NCI-H23 lung 71% | NCI-H226 lung 83.8% | NCI-H322M lung 54.9% | HOP-62 NSCLC 76.2% | NCI-H460 lung 39.4% | HOP-92 NSCLC 51.4% | NCI-H522 lung 57.1% | A549/ATCC NSCLC 53.3% | 786-0 renal 54.8% | DU-145 prostate 43.4% | K-562 leukemia 65.9% | MALME-3M melanoma 104% | MDA-MB-231 breast 52.4% | RXF 393 renal 63.9% | SF-268 CNS 48.1% | SF-295 CNS 71.9% | SF-539 CNS 29.7% | UACC-257 melanoma 104% | M14 melanoma 53.1%

NC(=O)c1c(NC(=O)c2ccccn2)sc2c1CCC(=O)C2
active: NCI-H522 lung -13.5% | MDA-MB-231 breast 7.89% | SF-539 CNS 1.9%
inactive: NCI-H23 lung 17.2% | NCI-H226 lung 70.7% | NCI-H322M lung 94.3% | HOP-62 NSCLC 81% | NCI-H460 lung 71.2% | HOP-92 NSCLC 15.9% | A549/ATCC NSCLC 60.6% | 786-0 renal 89.4% | DU-145 prostate 91.5% | K-562 leukemia 10.1% | MALME-3M melanoma 49.4% | RXF 393 renal 21.5% | SF-268 CNS 21% | SF-295 CNS 66.3% | UACC-257 melanoma 46.9% | M14 melanoma 22.5%

CSc1nc(N)c(CNC(C)c2ccccc2)c(=O)n1C (configuration not stated)
inactive: NCI-H23 lung 97.4% | NCI-H226 lung 91.4% | NCI-H322M lung 169% | HOP-62 NSCLC 95% | NCI-H460 lung 105% | HOP-92 NSCLC 89% | NCI-H522 lung 94.3% | A549/ATCC NSCLC 97.7% | 786-0 renal 90.2% | DU-145 prostate 118% | K-562 leukemia 96.2% | MDA-MB-231 breast 114% | RXF 393 renal 98.9% | SF-268 CNS 106% | SF-295 CNS 117% | SF-539 CNS 94.9% | UACC-257 melanoma 90.2% | M14 melanoma 97.5%

CCC(=O)OC1=C(C)SC2=NC(c3ccc(Cl)c(Cl)c3)=CC(c3cc(OC)c(OC)c(OC)c3)N21 (configuration not stated)
inactive: NCI-H23 lung 98.5% | NCI-H226 lung 95% | NCI-H322M lung 97.4% | HOP-62 NSCLC 95.9% | NCI-H460 lung 108% | HOP-92 NSCLC 67.9% | NCI-H522 lung 97.8% | A549/ATCC NSCLC 105% | 786-0 renal 104% | DU-145 prostate 114% | K-562 leukemia 103% | MALME-3M melanoma 104% | MDA-MB-231 breast 90.2% | RXF 393 renal 91% | SF-268 CNS 102% | SF-295 CNS 94.8% | SF-539 CNS 90.9% | M14 melanoma 106%

CN1CCN(CCCOc2ccc3nc(Nc4cc(Cl)cc(Cl)c4)ccc3c2)CC1
active: NCI-H23 lung -40.7% | NCI-H226 lung -9.2% | NCI-H322M lung -55.5% | HOP-62 NSCLC -87.5% | NCI-H460 lung -76.2% | HOP-92 NSCLC -27% | NCI-H522 lung -81.4% | A549/ATCC NSCLC -81% | 786-0 renal -75.6% | DU-145 prostate -84.1% | K-562 leukemia -61.8% | MALME-3M melanoma -54.4% | MDA-MB-231 breast -73.2% | RXF 393 renal -60.6% | SF-268 CNS -78.9% | SF-295 CNS -75.9% | SF-539 CNS -86.5% | UACC-257 melanoma -81.5% | M14 melanoma -62.2%

O=C1CSC(c2ccccc2)N1c1ccccc1 (configuration not stated)
inactive: NCI-H23 lung 99.7% | NCI-H226 lung 96.2% | NCI-H322M lung 90.4% | HOP-62 NSCLC 116% | NCI-H460 lung 103% | HOP-92 NSCLC 82.4% | NCI-H522 lung 104% | A549/ATCC NSCLC 103% | 786-0 renal 105% | DU-145 prostate 107% | K-562 leukemia 107% | MDA-MB-231 breast 103% | RXF 393 renal 95.8% | SF-268 CNS 105% | SF-295 CNS 96.6% | SF-539 CNS 108% | UACC-257 melanoma 101% | M14 melanoma 99.5%

O=C1Nc2ccccc2SC1c1ccccc1Cl (configuration not stated)
inactive: NCI-H23 lung 102% | NCI-H226 lung 104% | NCI-H322M lung 95.6% | HOP-62 NSCLC 96.3% | NCI-H460 lung 116% | HOP-92 NSCLC 69.2% | NCI-H522 lung 103% | A549/ATCC NSCLC 90% | 786-0 renal 97.5% | DU-145 prostate 108% | K-562 leukemia 41.2% | MALME-3M melanoma 81.9% | MDA-MB-231 breast 98.9% | SF-268 CNS 87.8% | SF-295 CNS 58.2% | SF-539 CNS 109% | UACC-257 melanoma 100% | M14 melanoma 93.7%

From PubChem BioAssay (NCI)
